The record followed here is PubChem BioAssay AID624354 (Sanford-Burnham Center for Chemical Genomics, 2012).

The whole screen tested about 360,000 compounds, of which about 3,800 (1.1%) were called active. The sample holds actives, similar compounds and a random draw of the others, so the mix is not that of the screen.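 The calls were made as follows: active = compounds causing at least 50% loss of cell viability in the single-dose screen, relative to plate controls; inactive = the rest.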

This assay in a line: TRAIL-exposed caspase-8 expressing cell killing – NB7+C8 cells, ATPlite luminescence, TRAIL sensitizer project, primary screen (AID 624354). The settings on record: at 10 µM, stronger effect = higher value.
With `CN(CC(=O)Nc1c(Cl)cccc1Cl)C(=O)c1ccncc1`, the inhibition (viability loss, TRAIL sensitization) was -1.41% (inactive).

As for `COc1cccc2c1OCC(C(=O)NCc1ccc(Cl)cc1Cl)=C2`, the inhibition (viability loss, TRAIL sensitization) was 12.2% (inactive). To `Cc1cc(OC(=O)c2ccccc2Cl)ccc1N1C(=O)CCC1=O` belongs 7.7% (inactive).

Regarding `O=C1COc2c1ccc(O)c2O`, the inhibition (viability loss, TRAIL sensitization) is -11.8% (inactive). Regarding `COc1ccc(NC(=O)CN2C(=O)COc3ccc(S(=O)(=O)N4CCOCC4)cc32)cc1`, the inhibition (viability loss, TRAIL sensitization) was 4.01% (inactive).

With `CCOC(=O)c1sc(NC(=O)CSc2nc(O)c(Cc3ccccc3)c(=O)[nH]2)nc1C`, the inhibition (viability loss, TRAIL sensitization) is -1.62% (inactive). In the case of `COc1cc(OC)cc(-c2cc3ccc(F)cc3cn2)c1` it was 60% (active); in that of `CCOC(=O)c1c(C)oc(C)c(C(=O)OCC)c1=O`, -19.5% (inactive).

Regarding `CCCC(=O)Nc1ccc(C(=O)N/N=C/c2ccc[nH]2)cc1`, the inhibition (viability loss, TRAIL sensitization) is 93.8% (active).

As to `CC(=O)[C@@]12O[C@@H]1C[C@H]1[C@@H]3CC[C@H]4C[C@@H](O)CC[C@]4(C)[C@H]3CC[C@@]12C`, the inhibition (viability loss, TRAIL sensitization) was 0.527% (inactive). `CCOc1ccc(-c2cc(C(=O)N/N=C/c3ccc(O)cc3)c3ccccc3n2)cc1`: the inhibition (viability loss, TRAIL sensitization) was 72.3% (active). To `COc1ccccc1N1CCN(S(=O)(=O)c2ccc3c(c2)NC(=O)CS3)CC1` belongs 8.43% (inactive). In the case of `CN1CCN(CCCNC(=O)c2ccc(/C=C3\Oc4ccccc4N(Cc4ccc(Cl)cc4)C3=O)cc2)CC1` it was 70.5% (active). On to `CN(C)CCNC(=O)c1ccc(Cl)c2cc3ccccc3nc12`, for which the inhibition (viability loss, TRAIL sensitization) was 56% (active). Regarding `CCN(CC(=O)Nc1c(F)cccc1F)C(=O)C1CCC1`, the inhibition (viability loss, TRAIL sensitization) is -2.6% (inactive).

As to `Cc1nc(-c2ccc(NC(=O)c3cccs3)cc2)cs1`, the inhibition (viability loss, TRAIL sensitization) was 81% (active). In the case of `CCOc1cc(/C=N/NC(=O)c2c(C)nc3ccc(Cl)cn23)ccc1O` it was -7.66% (inactive). In the case of `CC(CC(=O)N1CCN(c2ccccc2)CC1)S(=O)(=O)c1ccc2c(c1)NC(=O)CS2` (stereo not given) it was 23.3% (inactive); in that of `Cc1ccc(OCCCC(=O)Nc2ccc3c(c2)OCCO3)cc1`, -4.22% (inactive). As to `CC(C)n1cnc2c(NCc3ccccc3)cc(OCC3CCN(C)CC3)cc21`, the inhibition (viability loss, TRAIL sensitization) was 54.6% (active).

In the case of `O=C(Nc1nnc(Cc2ccc(Cl)cc2)s1)c1ccncc1`, the inhibition (viability loss, TRAIL sensitization) was -4.66% (inactive). As to `CCCNC(=O)c1cc(C2CCCCN2C(=O)OC)on1` (stereo not given), the inhibition (viability loss, TRAIL sensitization) is -21.1% (inactive). With `COc1ccc(C(=O)CCC(=O)Nc2cccnc2)c(OC)c1`, the inhibition (viability loss, TRAIL sensitization) was 7.09% (inactive). Regarding `Cc1cc(C)nc(NC(=O)/C=C/c2ccc(Cl)cc2)n1`, the inhibition (viability loss, TRAIL sensitization) was 2.95% (inactive). As to `O=C(Nc1ccn(Cc2ccccc2F)n1)c1ccc(COc2ccc(Cl)cc2Cl)o1`, the inhibition (viability loss, TRAIL sensitization) was 11.2% (inactive). In the case of `COc1ccc(-n2nnnc2SCC(=O)c2ccc(OC)c(OC)c2)cc1` it was -16.3% (inactive).

Regarding `CS(=O)(=O)N(CC(=O)N1CCN(c2ccc(F)cc2)CC1)C1CCCCC1`, the inhibition (viability loss, TRAIL sensitization) is -11.1% (inactive). For `Cc1nc2ccc(N)nc2nc1C`, the inhibition (viability loss, TRAIL sensitization) is 6.29% (inactive).

`CCCn1nc(Oc2nc(NC(C)C)nc(N(C)C)n2)ccc1=O`: the inhibition (viability loss, TRAIL sensitization) was -7.89% (inactive).

In the case of `COC(=O)c1cc(NS(=O)(=O)c2ccc3c(c2)c(=O)n(C)c(=O)n3C)cc(C(=O)OC)c1`, the inhibition (viability loss, TRAIL sensitization) was 15.9% (inactive). In the case of `Cc1ccc2sc(NNC(=O)c3ccc4c(c3)OCCO4)nc2c1C` it was -37.1% (inactive); in that of `CCOC(=O)C1=C(C)OC(N)=C(C#N)C1c1cncc(-c2ccc(F)cc2)c1` (stereo not given), -2.49% (inactive). For `C/C(=N\NC(=O)c1cc(-c2ccc(O)cc2)nc2ccccc12)c1cccnc1`, the inhibition (viability loss, TRAIL sensitization) is 3.5% (inactive).

For the compound `COc1cccc(NC(=O)COC(=O)c2ccc3ccccc3n2)c1`, the inhibition (viability loss, TRAIL sensitization) is -11.3% (inactive). In the case of `COc1ccc(OC)c(NC(=O)CSc2nc(N)c(-c3ccccc3)c(=O)[nH]2)c1` it was -16.4% (inactive); in that of `Cc1ccc(S(=O)(=O)NNC(=S)NC(C)(C)C)cc1`, -2.34% (inactive). With `Cc1cc2cc3c(cc2nc1SCC(=O)Nc1c(C)cccc1C)CCC3`, the inhibition (viability loss, TRAIL sensitization) was 3.78% (inactive). Turning to `CC(C)COc1ccc(C(=O)NNC(=O)CCC(=O)c2cccs2)cc1`, the inhibition (viability loss, TRAIL sensitization) is -0.727% (inactive). For `CCCCC(O)(CCCC)C(=O)NN(C(=O)CCl)c1ccccc1`, the inhibition (viability loss, TRAIL sensitization) is 82.8% (active). To `Cc1ccc(NC(=O)c2oc3ccccc3c2C)c([N+](=O)[O-])c1` belongs 3.18% (inactive); to `c1c2c(cc3sc(N4CCCCC4)nc13)OCCO2`, 76.5% (active); to `COC(=O)CCSc1nccn1Cc1ccccc1`, -2.49% (inactive).

Turning to `O=C(CN1CCc2cc3c(cc2C1)OCCCO3)Nc1ccccc1`, the inhibition (viability loss, TRAIL sensitization) was -22% (inactive). Take `CC1CN(S(=O)(=O)c2ccccc2)C(C)CN1S(=O)(=O)c1ccccc1` (stereo not given): the inhibition (viability loss, TRAIL sensitization) was 7.64% (inactive).

For `Cc1sc2ncn(CC(=O)NCCCC(=O)N3CCN(c4ccccc4F)CC3)c(=O)c2c1C`, the inhibition (viability loss, TRAIL sensitization) was 19.6% (inactive).

On to `CCC(C)c1ccc(O)c(/C=N/O)c1` (stereo not given), for which the inhibition (viability loss, TRAIL sensitization) was 51% (active).

Take `COC(=O)c1sc(SC)c(S(=O)(=O)C(C)C)c1N/N=C(\C#N)S(=O)(=O)c1ccccn1`: the inhibition (viability loss, TRAIL sensitization) was -10.6% (inactive).

In the case of `CN(Cc1cccs1)C(=O)CN1C(=O)c2ccccc2S1(=O)=O`, the inhibition (viability loss, TRAIL sensitization) was -16.6% (inactive). Regarding `Cc1ccc(CNC(=O)Cn2cnc3c(NCc4ccccc4)ncnc32)o1`, the inhibition (viability loss, TRAIL sensitization) is 20.3% (inactive). As for `CCOc1ccc(S(=O)(=O)N2CCC(c3ccccc3)CC2)cc1C(=O)O`, the inhibition (viability loss, TRAIL sensitization) was -3.46% (inactive).

As for `CN1C(=O)[C@H]2[C@@H](/C=C/c3ccccc3)N3C(=O)CN(Cc4ccc(-c5ccccc5)cc4)C(=O)[C@@]3(C)[C@H]2C1=O`, the inhibition (viability loss, TRAIL sensitization) was 7.89% (inactive). Regarding `COc1ccc(S(=O)(=O)N2CCCC(C(=O)NCCCn3ccnc3)C2)cc1OC` (stereo not given), the inhibition (viability loss, TRAIL sensitization) is -12.7% (inactive). For `COc1cccc(C(=O)NNC(=O)/C=C/c2ccccc2)c1`, the inhibition (viability loss, TRAIL sensitization) was -32% (inactive).

Take `O=C(NNS(=O)(=O)c1ccc([N+](=O)[O-])cc1)C1CCCCC1`: the inhibition (viability loss, TRAIL sensitization) was -2.99% (inactive).

For `COc1ccc(C2c3c(C)nn(-c4ccccc4)c3NC(=O)N2c2ccccc2)cc1` (stereo not given), the inhibition (viability loss, TRAIL sensitization) is -5.29% (inactive). In the case of `CC(=O)Nc1cccc(C(=O)OCC(=O)NCc2cc(C)c(O)c(C)c2)c1` it was -2.97% (inactive); in that of `Cc1ccc(S(=O)(=O)NCC2CCC(C(=O)N3CCOCC3)CC2)cc1` (stereo not given), -6.3% (inactive); in that of `O=C(CC1SC(=Nc2ccccc2F)N(CCN2CCOCC2)C1=O)Nc1ccc(F)cc1F` (stereo not given), 72.8% (active). Take `COc1ccc(C(O)c2nc(-c3ccc4c(c3)OCO4)cs2)cc1` (stereo not given): the inhibition (viability loss, TRAIL sensitization) was -6.82% (inactive). To `CCCCc1nc(NCCN)c(C#N)c2c1CSC(C)(C)C2` belongs 57.7% (active).
